Hit rate of the full screen: of about 37,000 compounds, about 2,800 (7.6%) were called active. Another 1% or so got no clear call; they are omitted. This is one part of a sample in which actives are shown more often than they occur. Cut-off read from the data, not from the text of the source: active = inhibition above about 80%; inconclusive = no clear call, values can overlap the other calls; inactive = below that.

The nature of the assay: NOMO-1 AML cell viability reduction, primary screen, STK33 inhibitor project, CellTiter-Glo luminescence (AID 2330). The note with it: NOMO-1 AML viability, 72 h, hits give high values, concentration not given here. (In general: Cellular ATP, detected with luciferase, serves as a proxy for viable cell number.)
A word on the inhibition: it is the drop in the measured response relative to a control, in per cent. `Cc1noc(C)c1NC(=O)Nc1ccc2c(c1)C(=O)N([C@@H](C)CO)C[C@H](C)[C@H](CN(C)Cc1ccc(-c3ccccc3)cc1)O2`: the inhibition is 28.6% (inactive).
The result for `C[C@@H]1CN([C@@H](C)CO)C(=O)Cc2cc(NC(=O)Nc3ccc(F)cc3)ccc2O[C@@H]1CN(C)S(=O)(=O)c1ccccc1` reads 20.8% (inactive).
Take `COc1ccc(NC(=O)Nc2ccc3c(c2)C(=O)N([C@H](C)CO)C[C@H](C)[C@@H](CN(C)C(=O)Nc2ccc4c(c2)OCO4)O3)cc1`: the inhibition was 14.3% (inactive).
Consider `COC(=O)c1scc(S(=O)(=O)C(C)(C)C)c1-n1cccc1`, for which the inhibition was 100% (active).
The result for `C[C@H](CO)N1C[C@H](C)[C@H](CN(C)C(=O)Nc2ccc(C(F)(F)F)cc2)Oc2ccc(NS(C)(=O)=O)cc2CC1=O` reads -2.28% (inactive).
The result for `CCC/C=C/C=C/C1CC(O)C(O)C1C(=O)O` (stereo not given) reads 4.09% (inactive).
Then `C[C@@H]1CCCCO[C@H](CN(C)S(=O)(=O)c2ccccc2)[C@@H](C)CN([C@H](C)CO)C(=O)c2cc(NC(=O)Nc3ccc(F)cc3)ccc2O1`, with 33.7% (inactive).
Regarding `Cc1ccc2nc(C)c3c(c2c1)N(c1ccccc1)CC3`, the inhibition is 122% (active).
Then `C[C@H]1CN([C@@H](C)CO)C(=O)c2cccc(NS(=O)(=O)c3ccc(F)cc3)c2O[C@@H]1CN(C)Cc1ccncc1`, with -1.34% (inactive); and `C[C@@H]1CN([C@@H](C)CO)C(=O)Cc2cc(NC(=O)C3CCCCC3)ccc2O[C@@H]1CN(C)Cc1ccncc1`, with 15.8% (inactive).
With `C[C@@H]1CN([C@H](C)CO)C(=O)Cc2cc(NC(=O)NC3CCCCC3)ccc2O[C@H]1CN(C)Cc1ccc(Cl)c(Cl)c1`, the inhibition is 20.7% (inactive).
Then `COc1ccc(S(=O)(=O)N(C)C[C@@H]2Oc3ccc(NC(=O)C4CC4)cc3CC(=O)N([C@@H](C)CO)C[C@@H]2C)cc1`, with -0.988% (inactive); and `N#Cc1c(NC(=O)CCn2cnc3ccccc3c2=O)sc2c1CCCC2`, with 27.7% (inactive).
For `C[C@H](CO)N1C[C@H](C)[C@@H](CN(C)Cc2ccccc2)Oc2ccc(NC(=O)Nc3ccc4c(c3)OCO4)cc2C1=O`, the inhibition is 1.03% (inactive).
For the compound `COc1ccc(NC(=O)Nc2ccc3c(c2)CC(=O)N([C@H](C)CO)C[C@H](C)[C@H](CN(C)S(=O)(=O)c2ccc(OC)cc2)O3)cc1`, the inhibition is 23.1% (inactive).
Then `COC(=O)c1cc(OC)c(OC)cc1NC(=O)COc1ccccc1Cl`, with -12.9% (inactive); and `Cc1cc(C(=O)Nc2cccc3c2O[C@@H](CN(C)Cc2ccc(C(=O)Nc4ccccc4N)cc2)[C@H](C)CN([C@@H](C)CO)C3=O)n(C)n1`, with 89.1% (active).
On to `CCN(CC)C(=O)c1ccc(O)c(OC)c1`, for which the inhibition was -13.3% (inactive).
For the compound `CC1(C)Cc2c(sc3ncn4nc(COc5ccc(Cl)cc5)nc4c23)C(C)(C)N1`, the inhibition was 142% (active).
For `COC(=O)c1ccc(NC(=O)CSc2nc(-c3ccccc3)cc(=O)[nH]2)cc1`, the inhibition is 0.0616% (inactive).
The result for `Cc1ccc(S(=O)(=O)Nc2ccc3c(c2)C(=O)N([C@@H](C)CO)C[C@@H](C)[C@@H](CN(C)Cc2ccc(C(=O)Nc4ccccc4N)cc2)O3)cc1` reads 110% (active).
The result for `C[C@H]1CN([C@@H](C)CO)C(=O)c2cc(NC(=O)Cc3cn(C)c4ccccc34)ccc2O[C@@H]1CN(C)Cc1ccc(Cl)c(Cl)c1` reads 87.6% (active); that for `C[C@@H]1CN([C@@H](C)CO)C(=O)Cc2cc(NC(=O)Nc3ccc4c(c3)OCO4)ccc2O[C@@H]1CN(C)C(=O)Nc1ccc2c(c1)OCO2`, 9.09% (inactive); that for `C[C@H]1CN([C@@H](C)CO)C(=O)Cc2cc(NC(=O)C3CC3)ccc2O[C@@H]1CN(C)C(=O)NC1CCCCC1`, -0.0688% (inactive).
Turning to `C[C@@H]1CN([C@H](C)CO)C(=O)c2cc(NC(=O)Nc3ccc4c(c3)OCO4)ccc2O[C@@H]1CN(C)C(=O)Nc1ccc(F)cc1`, the inhibition was 33.1% (inactive).
The result for `COc1ccccc1NC(=O)CSc1n[nH]c(C)n1` reads 4.79% (inactive).
Then `N#C/C(=C\c1ccc(O)c(O)c1)C(=O)NCc1ccccc1`, with 133% (active).
The result for `C=CCNc1nc(C)nc(OC)n1` reads -5.74% (inactive).
With `Cc1cc(C(=O)Nc2cccc3c2O[C@@H](CN(C)Cc2ccc4c(c2)OCO4)[C@@H](C)CN([C@@H](C)CO)C3=O)n(C)n1`, the inhibition is 9.25% (inactive).
Then `C[C@@H]1CN([C@@H](C)CO)C(=O)Cc2cc(NC(=O)Nc3ccc4c(c3)OCO4)ccc2O[C@@H]1CN(C)S(=O)(=O)c1ccc(Cl)cc1`, with 30.8% (inactive).
Then `Cc1ccc(C(=O)NC(NCc2ccco2)(C(F)(F)F)C(F)(F)F)cc1`, with 39.2% (inactive); and `C[C@H](CO)N1C[C@H](C)[C@H](CN(C)C(=O)Nc2ccc(C(F)(F)F)cc2)Oc2ccc(NC(=O)Nc3ccccc3)cc2C1=O`, with 85.9% (active); and `N#Cc1cccc(CSc2nnc(CCCO)n2-c2ccccc2)c1`, with -3.86% (inactive).
Take `CCOC(=O)c1c(NC(=O)Cn2nc([N+](=O)[O-])c(Br)c2C)sc2c1CCCC2`: the inhibition is 41.4% (inactive).
The result for `O=C(NCCN1CCCCC1)Nc1cccc(Cl)c1` reads 6.03% (inactive); that for `O=C(CSc1nnc(-c2ccncc2)n1-c1ccc(Cl)cc1)Nc1ccc(C(=O)O)cc1`, -34.2% (inactive).
`Cc1ccc(NC(=O)COc2ccccc2C)c([N+](=O)[O-])c1`: the inhibition is -19.4% (inactive).
Consider `O=C(c1cc([N+](=O)[O-])ccc1NCc1cccnc1)N1CCOCC1`, for which the inhibition was -0.79% (inactive).
As for `C[C@@H]1CN([C@@H](C)CO)C(=O)Cc2cc(NC(=O)CCCCCC(=O)Nc3ccccc3N)ccc2O[C@@H]1CN(C)C(=O)NC1CCCCC1`, the inhibition is 8.04% (inactive).
The result for `CCOC(=O)c1c(CN2CCOCC2)nc2c3ccccc3ccn12` reads -2.66% (inactive); that for `C[C@@H]1CN([C@H](C)CO)C(=O)c2cccc(NC(=O)NC3CCCCC3)c2O[C@H]1CN(C)Cc1ccc(C(F)(F)F)cc1`, 101% (active); that for `C[C@@H]1CN([C@@H](C)CO)C(=O)c2cc(NS(=O)(=O)c3ccccc3)ccc2O[C@H]1CN(C)CC1CCCCC1`, -8.05% (inactive).
Then `C[C@@H]1CN([C@@H](C)CO)C(=O)c2cc(NC(=O)Nc3ccccc3)ccc2O[C@H]1CN(C)S(=O)(=O)c1ccccc1`, with -0.0629% (inactive); and `C[C@H]1CN([C@@H](C)CO)C(=O)c2cc(NC(=O)c3ccncc3)ccc2O[C@H]1CN(C)Cc1ccc(C(=O)Nc2ccccc2N)cc1`, with 107% (active).
Then `Cc1ccc(NC(=O)CSc2ncnc3sc(C)c(C)c23)cc1`, with 11.3% (inactive).
As to `COc1cccc(-c2cc(C(F)(F)F)n3nc(C(=O)NCc4ccccn4)cc3n2)c1`, the inhibition was 12.5% (inactive).
The result for `COc1ccc(S(=O)(=O)Nc2cccc3c2O[C@@H](CN(C)S(=O)(=O)c2c(C)noc2C)[C@@H](C)CN([C@H](C)CO)C3=O)cc1` reads 0.67% (inactive).
Then `COC(=O)C(C)N(C(=O)c1ccccc1[N+](=O)[O-])c1c(C)cccc1C` (stereo not given), with 3.25% (inactive); and `N=c1n(CC(=O)c2ccc(Cl)c(Cl)c2)c2ccccc2n1Cc1ccccc1`, with 92.6% (active); and `C[C@H]1CN([C@@H](C)CO)C(=O)Cc2cc(NS(=O)(=O)c3ccc(F)cc3)ccc2O[C@H]1CN(C)Cc1ccc(C(F)(F)F)cc1`, with 34.1% (inactive).
For `C=C1C(=O)O[C@@H]2[C@H]3C(CO)=CC(=O)C3=C(C)C[C@H](OC(=O)Cc3ccc(O)cc3)[C@@H]12`, the inhibition is 120% (active).
For the compound `C[C@@H]1CCCCO[C@H](CN(C)S(=O)(=O)c2cccs2)[C@@H](C)CN([C@H](C)CO)C(=O)c2cc(NC(=O)Nc3ccccc3)ccc2O1`, the inhibition was 11.8% (inactive).
Then `C[C@@H]1CN([C@H](C)CO)C(=O)Cc2cc(NC(=O)C3CCCCC3)ccc2O[C@@H]1CN(C)Cc1ccc(C(F)(F)F)cc1`, with 101% (active); and `COc1ccc(NC(=O)Nc2ccc3c(c2)CC(=O)N([C@H](C)CO)C[C@H](C)[C@H](CN(C)Cc2ccncc2)O3)cc1`, with -3.73% (inactive).
Then `C[C@@H]1CN([C@@H](C)CO)C(=O)c2cccc(NC(=O)NC3CCCCC3)c2O[C@@H]1CN(C)CC1CCCCC1`, with 15.8% (inactive).
The result for `O=C(CC1SC(=NC2CC3C=CC2C3)NC1=O)Nc1ccccc1Cl` (stereo not given) reads 8.48% (inactive).
With `Cc1noc(C)c1NC(=O)Nc1ccc2c(c1)C(=O)N([C@H](C)CO)C[C@@H](C)[C@@H](CN(C)Cc1ccccc1)O2`, the inhibition is -0.997% (inactive).
Then `CC(C)=CCCC1(C)C=Cc2c(ccc3c2[nH]c2cc(O)c(C)cc23)O1` (stereo not given), with 108% (active); and `O=C1C2=C(Nc3ccccc3S(=O)(=O)C2c2ccc(Cl)cc2)c2ccccc21` (stereo not given), with 121% (active); and `COc1ccc(NC(=O)N(C)C[C@@H]2Oc3ccc(NS(C)(=O)=O)cc3C(=O)N([C@@H](C)CO)C[C@@H]2C)cc1`, with 22.3% (inactive).
As for `CCCc1nc2c(C)cc(-c3nc4ccccc4n3C)cc2n1Cc1ccc(-c2ccccc2C(=O)O)cc1`, the inhibition is 0.908% (inactive).
Then `C[C@@H]1CN([C@@H](C)CO)C(=O)c2cccc(NS(=O)(=O)c3ccc(F)cc3)c2O[C@H]1CN(C)C(=O)NC1CCCCC1`, with 4.03% (inactive); and `COC(=O)c1ccc(NC(=O)CSc2nc(-c3ccccc3)c(-c3ccccc3)[nH]2)cc1`, with 102% (active).
The result for `C[C@H](CO)N1C[C@H](C)[C@H](CN(C)Cc2ccc(C(F)(F)F)cc2)Oc2ccc(NS(C)(=O)=O)cc2C1=O` reads 3.14% (inactive).
Then `COc1cc(O)c2c(=O)c(O[C@@H]3O[C@@H](CO)[C@H](O)[C@H]3O[C@@H]3O[C@@H](C)[C@H](O)[C@@H](O)[C@H]3O)c(-c3ccc(O)cc3)oc2c1`, with 16.7% (inactive).
For `COc1ccc(CN(C)C[C@H]2Oc3ccc(NS(=O)(=O)c4c(C)noc4C)cc3CC(=O)N([C@H](C)CO)C[C@H]2C)cc1`, the inhibition was 5.72% (inactive).
The result for `COc1ccc2nc3c(nc2c1)C(=O)c1ccccc1C3=O` reads 29.2% (inactive).
Then `Cc1cccc(N(CC(=O)Nc2cccc([N+](=O)[O-])c2)S(C)(=O)=O)c1C`, with -1.91% (inactive); and `Cc1noc(C)c1NC(=O)Nc1ccc2c(c1)C(=O)N([C@@H](C)CO)C[C@H](C)[C@H](CN(C)S(=O)(=O)c1ccc(Cl)cc1)O2`, with -6.69% (inactive).
The result for `Cc1noc(C)c1NC(=O)Nc1ccc2c(c1)C(=O)N([C@@H](C)CO)C[C@H](C)[C@@H](CN(C)C)O2` reads 17.2% (inactive).

The values are drawn from PubChem BioAssay AID2330 (Broad Institute, 2010).
